Data as given in PubChem BioAssay.
Where “and” joins values, the source holds several entries; their conditions need not be identical. Equal values may be shown once. Calls of active or inactive are those of the source. Unless noted, no rule for the calls is given here.

What was measured:
[1] = hESC survival regulators, cell-based (AID 493140); settings: human embryonic stem cell survival screen; stronger effect = higher value;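 also: cells exposed to compounds for four days before counting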
[2] = sensitizers of A549 cells to miR-34 induction, primary screen, imaging, A549 dox-inducible miR-34, nuclei and caspase counts (AID 1347080;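 active = compounds whose cell count with miR-34 switched on is under 0.7 times the count with it off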); settings: A549 miR-34 inducible, Hoechst nuclei count, 48 h
[3] = inhibitors of Cryptococcus chitosan production, flow cytometry, Cibacron Brilliant Red staining (AID 1347148); settings: Cryptococcus neoformans chitosan, stronger effect = lower value; at 10 µM unless noted;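 also: compound exposure lasted three days at 37 degrees C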
[4] = circadian clock period modulators, cell-based, LOPAC library, luminescence reporter (AID 2774); settings: circadian reporter cells, at 7 µM, actives lie on both sides;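 also: values are relative to mean of DMSO wells on each plate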
[5] = test system: Hepatitis C virus NS3 helicase; test: HCV NS3 helicase inhibitors, primary screen, biochemical, fluorescence polarization, LOPAC1280 library (AID 687035; in the data active = inhibition above about 37%); settings: Purified HCV NS3 helicase, Cy5-dT15 ssDNA binding fluorescence polarization; stronger effect = higher value; concentration not given here
[6] = Cy5 fluorescence quenching or enhancement artefacts, artefact control for HCV NS3 helicase inhibitor project, biochemical, LOPAC1280 (AID 687037); settings: Cy5-DNA-NS3h complex fluorescence interference counterscreen
[7] = stronger effect = lower value, cell number ratio, induced over uninduced
[8] = measured here: relative caspase fold change +Dox/-Dox
[9] = measured here: total cells with miR-34 induction, stronger effect = lower value
[10] = measured here: total cells without miR-34 induction

Structure (SMILES) | survival [1] | fold change [2, 7] | fold change [2, 8] | cell count [2, 9] | cell count [2, 10] | fold fluorescence [3] | period change [4] | inhibition [5] | fluorescence ratio (interference) [6]
CC(C)n1cnc2c(NCc3ccccc3)nc(NCCO)nc21 | 106 (inactive) | 1.14 (inactive) | 1.24 | 2020 | 1780 | 3.89 [at 153.2 µM] (inactive) | – | – | –
CCCCCCCCCCC1=C(C)C(=O)C(OC)=C(OC)C1=O | – | 0.94 (inactive) | 1.42 | 3450 | 3660 | 4.65 [at 155.1 µM] (inactive) | – | – | –
CCCCC/C=C\C/C=C\C/C=C\C/C=C\CCCC(=O)O[C@@H](CO)COCCCCCCCCCCCCCCCC | 92.7 (inactive) | 0.961 (inactive) | 1.06 | 5620 | 5840 | 5.56 (inactive) | – | – | –
CCCCC/C=C\CC1OC1C/C=C\C/C=C\CCCC(=O)O (stereo unspecified) | 104 (inactive) | 1.05 (inactive) | 1.1 | 5770 | 5500 | 6.17 [at 1 µM] (inactive) | – | – | –
CC(=O)OCOC(c1cc([N+](=O)[O-])ccc1Oc1ccc(Br)cc1)P(=O)(OCOC(C)=O)OCOC(C)=O (stereo unspecified) | – | 1.27 (inactive) | 0.666 | 3110 | 2450 | 3.77 [at 80.6 µM] (inactive) | – | – | –
CCCCC/C=C\C\C=C/C=C/C=C/[C@@H](SCC(NC(C)=O)C(=O)O)[C@@H](O)CCCC(=O)O (stereo partly specified) | 136 (inactive) | 0.952 (inactive) | 1.06 | 5780 | 6080 | 4.05 [at 1 µM] (inactive) | – | – | –
CCCCC/C=C\C/C=C\CCCCCCCC(N)=O | 66.5 (inactive) | 0.981 (inactive) | 1.16 | 6200 | 6320 | 4.31 (inactive) | – | – | –
CC(=O)N[C@@H](CSC/C=C(\C)CCC=C(C)C)C(=O)O | 97.5 (inactive) | 0.983 (inactive) | 1.12 | 5900 | 6000 | 5.25 (inactive) | – | – | –
N#CC(C#N)=C(N)/C(C#N)=C/c1ccc2[nH]ccc2c1 | 107 (inactive) | 1.01 (inactive) | 0.81 | 5080 | 5030 | 3.69 [at 192.8 µM] (inactive) | – | – | –
CCCCCCCCCCOCCC(=O)O | 53.3 (inactive) | 0.905 (inactive) | 1.29 | 5410 | 5970 | 6.36 (inactive) | – | – | –
CCCCCC1OC1C/C=C\C/C=C\C/C=C\CCCC(=O)O (stereo unspecified) | 88.4 (inactive) | 0.949 (inactive) | 1.73 | 6230 | 6560 | 5.49 [at 1 µM] (inactive) | – | – | –
CCCCC/C=C\C[C@H](O)/C=C/C=C\C/C=C\CCCC(=O)O | 93.5 (inactive) | 0.969 (inactive) | 1.13 | 5180 | 5340 | 4.99 [at 1 µM] (inactive) and 5.6 [at 1 µM] (inactive) | – | – | –
CCCCCCCCCCC/C=C\C/C=C\CCCC(=O)O | 98.8 (inactive) | 0.918 (inactive) | 0.921 | 5350 | 5820 | 4.42 (inactive) | – | – | –
CCCCC/C=C\CC(O)/C=C/c1cccc(CC(O)CCCCO)n1 (stereo unspecified) | 97.4 (inactive) | 0.988 (inactive) | 1.4 | 5690 | 5760 | 3.69 [at 1 µM] (inactive) | 0.025 h (inactive) | -1% (inactive) | 0.9 (inactive)
COC(=O)[C@@H](N)CSC/C=C(\C)CC/C=C(\C)CCC=C(C)C | 74.2 (inactive) | 0.927 (inactive) | 1.37 | 6060 | 6540 | 4.53 (inactive) | – | – | –
CCCCCCCCCCCCCCCC(=O)N[C@H](CN1CCOCC1)[C@H](O)c1ccccc1 | 83.7 (inactive) | 1 (inactive) | 1.57 | 5590 | 5590 | 5.42 (inactive) | – | – | –
CCCCCCCCCCCCCCCCOC[C@H](CO)OC | – | 0.866 (inactive) | 0.894 | 4770 | 5500 | 4.63 (inactive) | – | – | –
N#Cc1c(-c2ccccc2)no[n+]1[O-] | – | 1.56 (inactive) | 1 | 1090 | 700 | 6.16 [at 267.2 µM] (inactive) | -0.17 h (inactive) | – | –
COCCCCCCCCCCCC(=O)O | 81.7 (inactive) | 0.981 (inactive) | 1.11 | 5900 | 6020 | 7.84 (inactive) | – | – | –
NCCNS(=O)(=O)c1cccc2cnccc12 | 266 (active) | 1.1 (inactive) | 1.06 | 3580 | 3260 | 3.25 [at 154.2 µM] (inactive) | 0.39 h (inactive) | – | –
